An excerpt weighted towards active compounds, which were near 12% of everything screened.
PLK1 PBD inh: qHTS for Inhibitors of PLK1-PDB (polo-like kinase 1 - polo-box domain): Primary Screen; Serine/threonine-protein kinase PLK1 (Homo sapiens), P53350; Plk1 PBD binding of FITC phosphopeptide, fluorescence polarization; Potency, µM, most hits filed as inhibitors; 2.8% of 360,000 active; note: series mostly up to about 57 µM; nearly all actives have a fitted effect of over 65% in size
Sfp inh: qHTS Assay for Inhibitors of Bacillus subtilis Sfp phosphopantetheinyl transferase (PPTase). 4'-phosphopantetheinyl transferase ffp (Bacillus subtilis), Q9F4F7. Biochemical Sfp PPTase activity, qHTS. Potency, µM, actives largely listed as inhibitors. 3.5% of 310,000 active;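 note: the enzyme is Sfp with the accession as filed and its product quenches rhodamine fluorescence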
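With Hepes-Na pH 7.6 buffer containing 10 mM MgCl2, Sfp (15 nM) modified BHQ-2-YbbR (12.5 uM) using rhodamine-CoA (5 uM). Two reads 30 minutes apart at 525/598 nm yielded each well's rate.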
HP1b chromo inh: HTS for Inhibitors of HP1-beta Chromodomain Interactions with Methylated Histone Tails; AlphaScreen HP1-beta / biotin-H3K9me3 peptide binding; Potency, µM (top dose mostly 114 µM), hits mostly inhibitors; 0.56% of 390,000 active; AID 540317, 2011; note: nearly all actives have a fitted effect of over 70% in size
Target sequence (P83916 whole entry, looked up): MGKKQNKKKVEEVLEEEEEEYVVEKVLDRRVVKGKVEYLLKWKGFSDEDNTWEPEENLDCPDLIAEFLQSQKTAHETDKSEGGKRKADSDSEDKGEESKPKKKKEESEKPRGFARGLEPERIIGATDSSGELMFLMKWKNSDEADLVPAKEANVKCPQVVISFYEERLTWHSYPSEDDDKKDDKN
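AlphaScreen: HP1-beta (50 nM) preformed 30 min with biotin-H3(1-18)K9me3 peptide (50 nM) in PBS pH 7.4, 0.01% Tween-20. Compound added for 30 min at RT, then streptavidin donor/nickel chelate acceptor beads (10 ug/mL) for 30 min.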
JMJD2A Tudor: qHTS Assay for Inhibitors of JMJD2A-Tudor Domain; Lysine-specific demethylase 4A (Homo sapiens), O75164; AlphaScreen JMJD2A-Tudor / H3K4me3 peptide binding; Potency, µM (titrated, usually from 114 µM), actives largely listed as inhibitors; 4.4% of 390,000 active; note: nearly all actives have a fitted effect of over 50% in size
BAZ2B inh: qHTS Assay for Inhibitors of BAZ2B. Bromodomain adjacent to zinc finger domain protein 2B (Homo sapiens), Q9UIF8. AlphaScreen BAZ2B-H3K14Ac peptide displacement. Potency, µM (titrated, usually from 114 µM), hits mostly inhibitors. 4.4% of 360,000 active; note: nearly all actives have a fitted effect of over 60% in size
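Inhibition is scored as reduced AlphaScreen emission. The BAZ2B/b-H3(5-23)K14Ac complex (50 nM each) in PBS pH 7.4, 0.01% Tween-20 meets compound (up to 110 uM) for 30 min at RT before bead addition.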
G9a block: qHTS Assay for Inhibitors of Histone Lysine Methyltransferase G9a; G9a H3K9 monomethylation, AlphaScreen, 2 h; 8.8% of 350,000 active; Histone-lysine N-methyltransferase EHMT2 (Homo sapiens), Q96KQ7; Potency, µM (series often up to 102 µM), most hits filed as inhibitors; note: nearly all actives have a fitted effect of over 75% in size
Target sequence (Q96KQ7 913-1193 limits assumed): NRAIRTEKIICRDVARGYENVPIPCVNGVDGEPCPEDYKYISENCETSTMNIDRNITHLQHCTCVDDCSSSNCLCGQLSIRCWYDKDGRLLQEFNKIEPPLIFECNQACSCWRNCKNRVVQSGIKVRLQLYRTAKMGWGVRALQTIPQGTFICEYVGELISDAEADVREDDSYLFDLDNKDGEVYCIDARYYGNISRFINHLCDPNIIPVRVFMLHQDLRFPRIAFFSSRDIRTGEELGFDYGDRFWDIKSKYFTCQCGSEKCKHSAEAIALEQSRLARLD
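Quantitative HTS format: methyltransferase activity on a biotin-tagged H3K9 peptide is measured by AlphaScreen, using a rabbit anti-monomethyl-H3K9 antibody with streptavidin donor and anti-IgG acceptor beads. Final levels are 20 nM enzyme, 500 nM peptide, 20 uM SAM; 2 h RT.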
Large screens that a line does not name were inactive. Calls come from the whole dose curve; as a rule, active = well fitted curve in the direction sought with a large enough effect; inconclusive = small, poorly fitted or top-dose-only effect, or another doubt; inactive = no such curve, though single readings can be large; an effect the other way counts as inactive or inconclusive.

O=C(Nc1nnc(C2=COCCO2)o1)c1ccc(S(=O)(=O)N2CCCCC2)cc1	JMJD2A Tudor 79µM, G9a block inconclusive (no result: BAZ2B inh)
COc1ccc(NS(=O)(=O)c2cc(NC(=O)C3CCCO3)ccc2N2CCCC2)cc1 (centres undefined)	G9a block 25.1µM
COc1cc(-n2nc(C)c3c2OC(N)=C(C#N)C3c2ccccc2)c(Cl)c(Br)c1O (centres undefined)	HP1b chromo inh 44.7µM, BAZ2B inh 44.7µM, G9a block inconclusive
O=C(OCc1nnc(-c2ccccc2)o1)c1cccc(-n2cnnn2)c1	none (no result: Sfp inh)
CN(Cc1nc2ccccc2n1C)C(=O)c1ccco1	none
O=C(O)c1ccccc1-c1ccc(/C=c2\sc3nc4cc(Br)cnc4n3c2=O)o1	PLK1 PBD inh inconclusive, Sfp inh 35µM, HP1b chromo inh 6.3µM, JMJD2A Tudor 3.2µM, BAZ2B inh 40µM, G9a block inconclusive
Cc1cc(C)cc(N(CC(=O)NCC2CCCO2)C(=O)CN2C(=O)COc3ccccc32)c1 (centres undefined)	PLK1 PBD inh 30µM, JMJD2A Tudor inconclusive
COc1cc(OC)cc(C(=O)N2CCC(C(=O)NCCc3ccccc3)CC2)c1	none (no result: G9a block)
Cc1ccc(/C=N\NC(=O)CCc2n[nH]c(=O)[nH]c2=O)o1	PLK1 PBD inh 17µM, Sfp inh inconclusive, JMJD2A Tudor 16µM
O=C1CS/C(=N/N=C2CCCC2)N1	BAZ2B inh 79.4µM, G9a block inconclusive
COc1ccc(CCN2C(=O)CN(C3CCCCCC3)C(=O)C2c2ccc(C)cc2)cc1OC (centres undefined)	none (no result: PLK1 PBD inh, Sfp inh)
COC(=O)c1c(NC(=O)c2ccc([N+](=O)[O-])o2)sc2c1CCN(C(C)C)C2	JMJD2A Tudor inconclusive, G9a block inconclusive
COC(=O)C(c1cc(OC)c(O)c(OC)c1)(N1CCNC(C)C1)C(F)(F)F (centres undefined)	G9a block 10µM
COc1ccc(Br)cc1CNC(=O)Cn1ncn2nc(-c3cccs3)cc2c1=O	none (no result: PLK1 PBD inh, Sfp inh)
CCOC(=O)c1sc(NC(=O)C2c3ccccc3Oc3ccccc32)c(C(=O)OCC)c1C	none (no result: PLK1 PBD inh, Sfp inh)
CN(c1ccccc1)S(=O)(=O)c1cccc(NC(=O)CCNC(=O)c2ccco2)c1	none (no result: Sfp inh, HP1b chromo inh, JMJD2A Tudor, BAZ2B inh, G9a block)
Cc1ccnc(NC(=O)c2cccc(S(=O)(=O)N3CCN(c4ccc(F)cc4)CC3)c2)c1	none (no result: Sfp inh)
O=C(O)c1cnc(-c2ccccc2)nc1Sc1ccc(Cl)cc1	PLK1 PBD inh 21µM
Cc1ccc(/C=C2/NC(=O)N(Cc3ccccc3)C2=O)s1	Sfp inh 50µM, BAZ2B inh inconclusive, G9a block inconclusive
Cc1c(C)n(C(=O)CN2CCC(C(N)=O)CC2)c2ccccc12	none
Cc1ccc2nc(N(CCCN(C)C)C(=O)COc3ccc(Cl)cc3)sc2c1	Sfp inh 89µM, G9a block inconclusive (no result: BAZ2B inh)
CCOC(=O)c1n[nH]n2c1nc(=S)c1ccccc12	Sfp inh inconclusive, JMJD2A Tudor 89µM, G9a block 10µM
COc1ccc(C(=O)Nc2nnc(S(=O)(=O)N(C)c3ccc(Cl)cc3)s2)cc1OC	none (no result: PLK1 PBD inh, Sfp inh)
Cn1ncc(N=Cc2ccccc2)c1C(N)=O	none
O=C(Nc1ccccc1)/C(=C/c1ccc([N+](=O)[O-])cc1)NC(=O)c1ccco1	G9a block 18µM
Cc1cccc(N2CCN(c3ccc(NC(=O)/C=C(/C(=O)O)c4ccccc4)cc3)CC2)c1	Sfp inh inconclusive, HP1b chromo inh inconclusive, JMJD2A Tudor inconclusive, BAZ2B inh inconclusive, G9a block 8.91µM
COC(=O)C/C=C\[C@@H](C)[C@@H](/C=N\O[C@@H](C)CN1CCCCc2nc(C)c(C)cc21)OC	none (no result: PLK1 PBD inh, HP1b chromo inh, JMJD2A Tudor, BAZ2B inh, G9a block)
CN1CCN(C(=O)CSc2ccc(C(F)(F)F)cc2[N+](=O)[O-])CC1	none
O=C(NCCSc1c(-c2ccc(Br)cc2)[nH]c2ccccc12)c1ccc(S(=O)(=O)N2CCOCC2)cc1	none (no result: PLK1 PBD inh, Sfp inh)
Cc1ccc(S(=O)(=O)NNC(=S)Nc2ccc(Cl)cc2)cc1	none
O=[N+]([O-])c1cccc(-c2n[nH]c(=S)n2-c2ccccc2)c1	JMJD2A Tudor 22µM, G9a block 2.2µM
CC(C(=O)O)n1c(-c2ccn[nH]2)n[nH]c1=S (centres undefined)	PLK1 PBD inh 15µM, Sfp inh inconclusive, G9a block inconclusive
CC(C)CN(C(=O)CSc1nnc2ccccn12)c1c(N)n(CC(C)C)c(=O)[nH]c1=O	G9a block 45µM
O=C(O)C(Cc1c[nH]c2ccccc12)NS(=O)(=O)c1cccc2nsnc12 (centres undefined)	PLK1 PBD inh inconclusive, Sfp inh 56µM, G9a block inconclusive
COc1ccc(OC(F)(F)F)cc1CC1(C)C(=O)Nc2c(Cl)ccc(Cl)c21 (centres undefined)	none (no result: Sfp inh, HP1b chromo inh, JMJD2A Tudor, BAZ2B inh, G9a block)
O=C(NC1CCCCCCC1)c1c(O)c2ccccc2[nH]c1=O	none
COc1ccc(CC(=O)Nc2ccc(-c3cn4ccc(C)cc4n3)cc2)cc1	none
COc1ccc(OCC(=O)Nc2nnc(S(=O)(=O)N3CCCCCC3)s2)cc1	none
Cc1nc([N+](=O)[O-])cn1CC(O)c1ccc(F)cc1 (centres undefined)	none
Cc1ccc(C(=O)C(C)OC(=O)C2CCN(c3ccc(C(F)(F)F)cn3)CC2)cc1C (centres undefined)	none (no result: Sfp inh)
CCNC(=O)c1ccccc1-c1nc(-c2ccccc2Cl)no1	PLK1 PBD inh 11.9µM
Cc1ccc(S(=O)(=O)N2CCOCC2)cc1NC(=O)CSc1nc(N)cc(=O)[nH]1	Sfp inh 70.8µM (no result: G9a block)
Cc1cc(C)cc(-n2c3nc4ccccc4nc3c3c(=O)n(Cc4ccco4)cnc32)c1	Sfp inh 7.08µM, BAZ2B inh 50.1µM, G9a block inconclusive
CCN1C(=O)/C(=C/c2ccc(C)s2)NC1=S	G9a block 13µM
CCOC(=O)c1c(CC(C)C)csc1N	PLK1 PBD inh inconclusive, BAZ2B inh inconclusive, G9a block 40µM
CCOc1cc(/C=N/NC(=O)N/N=C/c2ccc(O)c(OCC)c2)ccc1O	none (no result: Sfp inh, BAZ2B inh, G9a block)
CCOc1c(Br)cc(Br)cc1/C=C1\SC(N)=NC1=O	JMJD2A Tudor 25.1µM, BAZ2B inh inconclusive (no result: G9a block)
CCOC(=O)Cc1csc(NC(=O)c2ccc(NC(C)=O)cc2)n1	JMJD2A Tudor 20µM, G9a block inconclusive
CCCC(C)c1nnc(NC(=O)CS(=O)(=O)Cc2ccccc2)s1 (centres undefined)	PLK1 PBD inh 14µM, HP1b chromo inh inconclusive, G9a block 8.9µM
CCN1C(=O)[C@H]2[C@H]3[C@H](O)[C@H](O)C/C(=N/O[C@@H](C)c4cn([C@H](CO)Cc5ccccc5)nn4)[C@@H]3CC[C@@H]2C1=O	none (no result: PLK1 PBD inh, HP1b chromo inh, JMJD2A Tudor, BAZ2B inh, G9a block)
COc1ccc(CNC(=O)N2CCN(c3ccccc3)CC2)cc1	none

Screening results from PubChem BioAssay.
